Screening results as filed in PubChem.
ELG1 repair inh: blocks ELG1-dependent DNA repair in HEK293T cells. hit rate 2.3% among 330,000. HEK293T ELG1-luciferase reporter, luminescence, 16 h; DNA damage induced by 5-fluorouridine. AID 504467. Potency, µM (highest dose often 46.1 µM), for inactives: at the top dose activity change, negative = inhibition, usual class: inhibitors; also: % is scaled to controls: 0 for no effect and ±100 for the full control effect; nearly all actives have a fitted effect of over 55% in size
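In this reporter screen, reduction of luminescence relative to DMSO vehicle indicated activity. Compounds and 5-fluorouridine were added together to 2,000 cells per well, incubated for 16 hr at 37 °C, then developed with ONE-Glo.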
A549 viability: kills or reduces viability of A549 cells in Nrf2 counter-screen; A549 ARE-Fluc cells, CellTiter-Fluor viability, 18-24 h; Potency, µM (highest dose often 46 µM), without a hit: top-dose activity change, negative = cytotoxicity, usual class: inhibitors; hit rate 0.16% among 390,000; AID 504648; also: % is scaled to controls: 0 for no effect and ±100 for the full control effect
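A549 ARE_Fluc cells in 5% FBS OPTI-MEM were exposed to compounds in concentration-response for 18-24 h at 37 deg C. Viability was read by CellTiter-Fluor fluorescence (Ex 405/Em 525) after 30 min, before the luciferase read.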
mIDH1 inhibitor: human IDH1 R132H inhibition; hit rate 0.093% among 390,000; Potency, µM (titrated, usually from 76.6 µM), for inactives: at the top dose activity change, negative = inhibition, hits mostly inhibitors; O75874; IDH1-R132H enzyme, NADPH consumption, diaphorase/resazurin fluorescence; AID 602179; also: % is scaled to controls: 0 for no effect and ±100 for the full control effect; nearly all actives have a fitted effect of over 65% in size
Target sequence (O75874 whole entry R132H, stated change not applied): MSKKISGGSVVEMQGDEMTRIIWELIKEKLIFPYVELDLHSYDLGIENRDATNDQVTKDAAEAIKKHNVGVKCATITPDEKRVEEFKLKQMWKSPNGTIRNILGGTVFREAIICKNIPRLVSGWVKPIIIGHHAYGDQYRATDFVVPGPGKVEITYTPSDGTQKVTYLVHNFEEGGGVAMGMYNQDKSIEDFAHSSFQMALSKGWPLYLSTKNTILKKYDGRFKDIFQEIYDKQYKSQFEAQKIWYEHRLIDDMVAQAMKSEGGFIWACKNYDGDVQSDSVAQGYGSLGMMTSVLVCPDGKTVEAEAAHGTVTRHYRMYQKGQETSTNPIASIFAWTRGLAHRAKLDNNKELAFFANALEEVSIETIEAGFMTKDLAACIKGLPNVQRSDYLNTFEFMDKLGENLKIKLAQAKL
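IDH1-R132H (0.5 ug/mL) preincubated 30 min with compound, then NADPH (0.016 mM) and alpha-KG (2 mM) added; 80 min at RT, pH 7.5. Remaining NADPH coupled via diaphorase/resazurin to fluorescence (540/590 nm); concentration-response curves normalized to no-enzyme control.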
Nrf2 inh: blocks Nrf2 signaling; Potency, µM (top dose mostly 46 µM), inactives show at the highest dose activity change, negative = inhibition, hits mostly inhibitors; A549 ARE-Fluc reporter, luciferase luminescence, 18-24 h; hit rate 2.1% among 360,000; AID 504444; also: % is scaled to controls: 0 for no effect and ±100 for the full control effect; nearly all actives have a fitted effect of over 60% in size
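Cells were seeded and rested 2 h, then exposed to compounds for 18-24 h. CellTiter-Fluor was read first as a viability measure. BugLite was added 15 min before the final luminescent read of ARE-luciferase activity in A549 cells.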
Nrf2 ARE act: activates Nrf2 signaling; AID 624171; AREc32 ARE-luciferase reporter (MCF7-derived line), luminescence, 24 h; Potency, µM (top dose mostly 46.1 µM), inactives show at the highest dose activation, most hits filed as activators; hit rate 0.31% among 410,000; also: % of control where 0% means no effect; nearly all actives have a fitted effect of over 65% in size
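Nrf2 activation is followed as ARE-luciferase induction in the AREc32 line after one day of compound treatment; luminescence is read with Steady-Glo.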
ELG1 FLuc counter: luciferase inhibition in cell-free luciferin readout for ELG1 hits; shares compounds with ELG1 repair inh; cell-free firefly luciferase luminescence counter-screen, ViewLux; Potency, µM (doses to about 46.1 µM), for inactives: at the highest dose activity change, negative = inhibition, usual class: inhibitors; hit rate 3% among 350; AID 624247; also: % is scaled to controls: 0 for no effect and ±100 for the full control effect
ELG1 Luc conf: inhibits ELG1-dependent DNA repair in HEK293T cells, confirmed; shares compounds with ELG1 repair inh; HEK293T ELG1-luciferase levels, luminescence; cells co-treated with 5-fluorouridine; Potency, µM (doses to about 46.1 µM), for inactives: top-dose activity change, negative = inhibition, actives largely listed as inhibitors; hit rate 68% among 670; AID 624248; also: % is scaled to controls: 0 for no effect and ±100 for the full control effect; nearly all actives have a fitted effect of over 55% in size
ELG1-Luc MMS: MMS-stimulated human ELG1 repair inhibition, confirmed; shares compounds with ELG1 repair inh; HEK293T luciferase-tagged ELG1 level, MMS stimulated; Potency, µM (titrated, usually from 46.1 µM), inactives show top-dose activity change, negative = inhibition, usual class: inhibitors; hit rate 53% among 670; AID 624249; also: % is scaled to controls: 0 for no effect and ±100 for the full control effect; nearly all actives have a fitted effect of over 60% in size
ELG1 5-FU: confirmation of ELG1 repair inhibitors: viability with 5FU. shares compounds with ELG1 repair inh. cell viability with 5-FU, ELG1-dependent repair. Potency, µM (top dose mostly 46.1 µM), for inactives: top-dose activity change, negative = viability loss, actives largely listed as cytotoxic. 670 tested, under 10 active. AID 624250;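 also: ELG1-luc HEK293T cells cotreated with 5-fluorouridine at 10 µM final; viability measured 16 h after compound addition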
ELG1 MMS viab: confirmation of ELG1 repair inhibitors: viability with MMS | Cell viability with MMS, ELG1-dependent DNA repair | Potency, µM (doses to about 46.1 µM), without a hit: at the top dose activity change, negative = viability loss, most hits filed as cytotoxic | AID 624251 | hit rate 33% among 670 | shares compounds with ELG1 repair inh;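 also: ELG1-luc HEK293T cells co-treated with 10 µM MMS; viability read 16 h after compound addition; % is scaled to controls: 0 for no effect and ±100 for the full control effect; nearly all actives have a fitted effect of over 60% in size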
Cell viab unstim: affects unstimulated cell viability, ELG1 hit counter-screen; cell viability counter-screen, unstimulated, luminescence; hit rate 8% among 900; shares compounds with ELG1 repair inh; Potency, µM (series often up to 45.9 µM), for the others: at the highest dose activity change, negative = loss of viability, hits mostly cytotoxic;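 also: compound exposure lasted 16 hours before reading; % is scaled to controls: 0 for no effect and ±100 for the full control effect; nearly all actives have a fitted effect of over 55% in size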
FLuc biochem: inhibits purified firefly luciferase, counter-screen for ELG1 hits. Potency, µM (highest dose often 57.5 µM), without a hit: top-dose activity, negative = inhibition, most hits filed as inhibitors. hit rate 10% among 350. shares compounds with ELG1 repair inh. AID 624253. purified firefly luciferase, luminescence counter-screen; also: % is scaled to controls: 0 for no effect and ±100 for the full control effect
The depositor's hits bear a star; ? = inconclusive; nt = not tested or not shown. A selection: hits, their analogues and other compounds. The true share with any hit is near 3.8%. Calls follow the shape of the dose curve; as a rule, active = well fitted curve in the direction sought with a large enough effect; inconclusive = small, poorly fitted or top-dose-only effect, or another doubt; inactive = no such curve, though single readings can be large; an effect the other way counts as inactive or inconclusive. Potency is read from the fitted curve at half-maximal effect.

SMILES	ELG1 repair inh	A549 viability	mIDH1 inhibitor	Nrf2 inh	Nrf2 ARE act	ELG1 Luc conf	ELG1-Luc MMS	ELG1 5-FU	ELG1 MMS viab	Cell viab unstim	others
Cc1sc2ncnc(N3CCN(S(=O)(=O)c4ccc(C(C)(C)C)cc4)CC3)c2c1C	?	?	-2.7%	?	-1.1%	nt	nt	nt	nt	nt
CCN(CC)CCNC(=O)c1ccc(NC(=O)c2cc(-c3ccco3)nc3ccccc23)cc1	-3.8%	16.1%	3.1%	?	25.1%	nt	nt	nt	nt	nt
CCCCN(C)C(=O)c1ccc2c(c1)NC(=O)C(CC(C)C)N2 (stereo not drawn)	nt	3.4%	46.4%	nt	0.3%	nt	nt	nt	nt	nt
COCCNC(=O)CSc1ccccc1C(=O)NC1CCCc2ccccc21 (stereo not drawn)	1.1%	12.1%	-6.8%	3.8%	-0.3%	nt	nt	nt	nt	nt
COc1ccccc1/C=C/c1nc2ccccc2s1	nt	nt	nt	nt	nt	nt	nt	nt	nt	-1.5%
CCOc1ccc(NC(=O)c2cnn3c2NC(c2ccccc2)=CC3c2cccc(OC)c2OC)cc1 (stereo not drawn)	nt	5.1%	3.6%	7.5%	0.3%	nt	nt	nt	nt	nt
CN(c1cccc(Cl)c1)S(=O)(=O)c1cccc(C(=O)Nc2nc3ccccc3[nH]2)c1	?	-27.3%	-8.0%	?	0.0%	nt	nt	nt	nt	nt
Cc1c(NC(=O)c2cc(-c3ccc(Cl)cc3)on2)c(=O)n(-c2ccccc2)n1C	-11.5%	-3.6%	6.0%	?	-0.3%	nt	nt	nt	nt	nt
COc1cc(-c2nc(Cn3nnc(C(=O)Nc4ccc(C)cc4C)c3C)c(C)o2)cc(OC)c1OC	nt	9.0%	-3.4%	-11.1%	-2.6%	nt	nt	nt	nt	nt
CC1CCCN(Cc2c(O)ccc3c(=O)c(-c4ccc(Cl)cc4)c(C(F)(F)F)oc23)C1 (stereo not drawn)	nt	0.9%	nt	7.0%	1.2%	nt	nt	nt	nt	nt
COc1ccc(Cn2c(O)c(C=Nc3ccccc3C(=O)O)c3ccccc3c2=O)cc1	4.11µM*	?	0.0%	?	-0.1%	3.53µM*	2.5µM*	-14.3%	2.81µM*	?
O=C1CCC/C1=c1\s/c(=C\c2cccnc2)c(=O)n1-c1ccccc1	13µM*	-17.3%	0.0%	?	0.8%	8.89µM*	?	9.1%	-8.6%	-16.9%	ELG1 FLuc counter=-6.3%;FLuc biochem=-4.1%
COc1ccc(S(=O)(=O)NN(C)C)cc1N(C)S(=O)(=O)c1ccc(Cl)cc1	10.2%	-3.4%	0.6%	5.1%	-0.9%	nt	nt	nt	nt	nt
CC1(C)Cc2c(c(N3CCOCC3)nc3sc4c(=O)[nH]cnc4c23)CS1	-6.5%	-2.1%	?	?	0.2%	14.1µM*	6.4%	?	12.7%	-5.5%	ELG1 FLuc counter=6.0%;FLuc biochem=2.8%
CCN(c1ccccc1)S(=O)(=O)c1ccc(OC)c(NC(=O)Cc2ccccc2OC)c1	-23.6%	1.8%	3.4%	-16.3%	0.0%	nt	nt	nt	nt	nt
CCCn1cc(S(=O)(=O)c2cccc(Cl)c2)c(=O)c2cc(F)c(N3CCCC3)cc21	nt	-7.2%	-17.2%	?	0.4%	nt	nt	nt	nt	nt
C=CCC[C@@H](Cc1ccc(F)cc1)C(=O)OC[C@@H](Cc1c[nH]c2ccccc12)NC(=O)[C@@H](CC=C)CC(=O)NCCO	?	-21.1%	3.3%	?	-1.3%	nt	nt	nt	nt	nt
C[C@H](CO)N1C[C@H](C)[C@@H](CN(C)C(=O)Nc2ccc(C(F)(F)F)cc2)Oc2c(NC(=O)Nc3ccccc3)cccc2C1=O	0.517µM*	-21.0%	-30.4%	?	0.2%	6.29µM*	-12.7%	?	-7.3%	?	ELG1 FLuc counter=-11.2%;FLuc biochem=?
COc1ccc(OC)c(Nc2nc(NCc3ccco3)nc(N)c2[N+](=O)[O-])c1	?	?	9.6%	-16.8%	16.2%	0.628µM*	-8.3%	?	-8.0%	-11.2%
Cc1ccc(NS(=O)(=O)c2cccc(C(=O)O)c2)cc1C	nt	4.4%	nt	?	nt	nt	nt	nt	nt	nt
C[C@H](CO)N1C[C@H](C)[C@@H](CN(C)C(=O)Nc2ccc(C(F)(F)F)cc2)Oc2c(NC(=O)Nc3ccc4c(c3)OCO4)cccc2C1=O	0.58µM*	-2.0%	-10.9%	?	4.6%	1.99µM*	-17.6%	?	9.0%	-12.0%	ELG1 FLuc counter=5.7%;FLuc biochem=?
CCc1ccc(NC(=O)CSC2=C(C#N)C(c3ccco3)C3=C(CCCC3=O)N2)cc1 (stereo not drawn)	?	-1.1%	4.4%	-10.3%	?	nt	nt	nt	nt	nt
O=C(NCC12CC3CC(CC(C3)C1)C2)c1cc2nc(-c3ccc(F)cc3)cc(C(F)(F)F)n2n1	nt	-4.2%	-13.0%	nt	-0.3%	nt	nt	nt	nt	nt
Cc1ccccc1CNC(=O)CCCn1c(=O)c2cccn2c2ccccc21	nt	9.8%	13.1%	11.0%	1.9%	nt	nt	nt	nt	nt
